In PubChem BioAssay:
The source made the active and inactive calls. Unless noted, the rule behind the calls is not given here.

Legend:
[1] = test system: Wnt5a (protein binding on small-molecule microarray); test: small molecules binding Wnt5a protein – biophysical, small-molecule microarray, 635/667 nm fluorescence, primary screen (AID 1142); conditions: 635 nm fluorescence, higher = more signal;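 note: fluorescence read at 667 nm with signal to noise per printed feature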
[2] = ATP-based viability of Huh7 replicon cells – cell-based, CellTiter-Glo luminescence, basal, 48 h, cytotoxicity control for HCV replication inhibitor project, primary screen (AID 1143); conditions: higher = more signal, called active from +8 up or from −8 down;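 note: Huh7 hepatoma cells carrying a hepatitis C replication reporter with no stimulus; test concentration not given here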
[3] = Pseudomonas biofilm growth suppression – PAO1 strain, BacTiter-Glo luminescence, LB-PBS, primary screen (AID 1144); conditions: P. aeruginosa PAO1 biofilm, 12 h, higher = more signal
[4] = basal CRE-LacZ reporter activity in PC12 – cell-based, unstimulated, primary screen (AID 1145); conditions: no forskolin, luminescence, 4.5 h, higher = more signal, called active from +8 up or from −8 down
[5] = forskolin-driven CRE-LacZ activity in PC12 – cell-based, CRE-LacZ reporter, forskolin-stimulated, primary screen (AID 1146); conditions: luminescence, 4.5 h, higher = more signal, called active from +8 up or from −8 down;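 note: PC12 cells with 6xCRE LacZ reporter stimulated by forskolin 10 µM; beta-galactosidase reporter signal reflecting CREB driven transcription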
[6] = biological target: Streptavidin (Streptomyces avidinii) (UniProt P22629); test: compounds binding control protein streptavidin – biophysical, small-molecule microarray, 635/667 nm fluorescence, artefact control for SMM compound annotation, primary screen (AID 1147); conditions: higher = more signal;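 note: signal reflects streptavidin binding to arrayed compounds as a control protein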
Streptavidin (Streptomyces avidinii), sequence (P22629 whole entry, looked up): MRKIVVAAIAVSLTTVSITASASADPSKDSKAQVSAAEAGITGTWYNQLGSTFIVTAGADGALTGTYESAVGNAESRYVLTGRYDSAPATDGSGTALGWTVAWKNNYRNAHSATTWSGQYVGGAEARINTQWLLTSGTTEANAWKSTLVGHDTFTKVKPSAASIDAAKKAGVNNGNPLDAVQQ

[7] = probe aInhba binding on compound microarray – biochemical, small-molecule microarray, 635/667 nm fluorescence, primary screen (AID 1148); conditions: higher = more signal;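 note: score merges 667nm spot fluorescence with signal-to-noise for antibody binding to printed compounds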
[8] = biological target: Torsin-1A (Homo sapiens) (UniProt O14656); test: TOR1A wild-type binding on microarray – cell lysate, small-molecule microarray, lysate, 635/667 nm, primary screen (AID 1149); conditions: COS7 hTOR1A-WT lysate, 635 nm fluorescence, higher = more signal
Torsin-1A (Homo sapiens), sequence (O14656 whole entry, looked up): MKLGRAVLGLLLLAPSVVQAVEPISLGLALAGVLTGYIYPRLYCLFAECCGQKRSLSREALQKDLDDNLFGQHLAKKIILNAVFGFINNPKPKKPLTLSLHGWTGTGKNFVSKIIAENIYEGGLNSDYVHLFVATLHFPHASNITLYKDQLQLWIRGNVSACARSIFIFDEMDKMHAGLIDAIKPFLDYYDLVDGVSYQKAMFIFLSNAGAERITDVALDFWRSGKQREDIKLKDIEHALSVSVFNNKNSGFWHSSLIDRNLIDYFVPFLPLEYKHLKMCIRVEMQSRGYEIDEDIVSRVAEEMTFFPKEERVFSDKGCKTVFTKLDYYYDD

[9] = biological target: Torsin-1A (Homo sapiens) (UniProt O14656); test: torsin A mutant lysate binding on microarrays – cell lysate, small-molecule microarray, COS7 lysate, 635/667 nm fluorescence, primary screen (AID 1150); conditions: COS7 hTOR1A mutant lysate, 635 nm fluorescence, higher = more signal;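 note: score pools 667 nm emission and signal to noise measuring lysate protein binding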
[10] = test system: Sonic hedgehog protein (Shh); test: Sonic hedgehog microarray binding compounds – biochemical, small-molecule microarray, 635/667 nm fluorescence, primary screen (AID 1151); conditions: 635 nm fluorescence, higher = more signal;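 note: Shh protein binding to compounds spotted on small-molecule microarray slides; score combines spot fluorescence intensity with signal-to-noise across triplicate slides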
[11] = optical density shifts of acrAB sulA E. coli – strain DRC41, OD650, 48 h, E. coli filamentation inducer project, primary screen (AID 1152); conditions: higher = more signal, called active from +8 up or from −8 down;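 note: E. coli MC1000 strain DRC41 lacking acrAB efflux pump and sulA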
[12] = probe aLefty1 binding on compound microarray – biochemical, small-molecule microarray, 635/667 nm fluorescence, primary screen (AID 1153); conditions: higher = more signal;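 note: score merges spot fluorescence with signal-to-noise ratio from the scanned slide images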
[13] = plasmodial surface anion channel blockers, osmotic lysis – cell-based, P. falciparum Indochina, OD700, 1 h, primary screen (AID 1154); conditions: P. falciparum Indochina infected RBC osmotic lysis, higher = more signal, called active from +8 up or from −8 down
[14] = plasmodial surface anion channel blockers, osmotic lysis – cell-based, P. falciparum Indochina, OD700, 2 h, primary screen (AID 1155);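 note: lysis reports solute entry through the parasite surface anion channel PSAC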; conditions: P. falciparum Indochina infected erythrocytes, higher = more signal, called active from +8 up or from −8 down
[15] = changes in parasitized red cell lysis, either direction – P. falciparum Indochina, OD700, 3 h, PSAC antagonist project, primary screen (AID 1156); conditions: P. falciparum-infected erythrocytes, osmotic lysis, higher = more signal, called active from +8 up or from −8 down
[16] = plasmodial surface anion channel blockers, osmotic lysis – cell-based, P. falciparum Indochina, OD700, 18 h, primary screen (AID 1157); conditions: P. falciparum Indochina infected erythrocytes, osmotic lysis OD700, 18 h; higher = more signal, called active from +8 up or from −8 down
[17] = S6 kinase pathway phospho-S6 level changes – cell-based, A549, cytoblot, luminescence, serum-stimulated, primary screen (AID 1158); conditions: 5 h, higher = more signal;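 note: serum-stimulated A549 lung adenocarcinoma cells; signal is phosphorylated S6 detected by cytoblot immunostaining with HRP secondary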
[18] = biological target: NADPH oxidase 2 (Homo sapiens) (UniProt P04839); test: compounds shifting NOX2 Amplex Red fluorescence – cell-based, HEK293-NOX2, PMA-stimulated, NOX inhibitor project, primary screen (AID 1159); conditions: 45 min, higher = more signal, called active from +8 up or from −8 down; note: test concentration not given here
NADPH oxidase 2 (Homo sapiens), sequence (P04839 whole entry, looked up): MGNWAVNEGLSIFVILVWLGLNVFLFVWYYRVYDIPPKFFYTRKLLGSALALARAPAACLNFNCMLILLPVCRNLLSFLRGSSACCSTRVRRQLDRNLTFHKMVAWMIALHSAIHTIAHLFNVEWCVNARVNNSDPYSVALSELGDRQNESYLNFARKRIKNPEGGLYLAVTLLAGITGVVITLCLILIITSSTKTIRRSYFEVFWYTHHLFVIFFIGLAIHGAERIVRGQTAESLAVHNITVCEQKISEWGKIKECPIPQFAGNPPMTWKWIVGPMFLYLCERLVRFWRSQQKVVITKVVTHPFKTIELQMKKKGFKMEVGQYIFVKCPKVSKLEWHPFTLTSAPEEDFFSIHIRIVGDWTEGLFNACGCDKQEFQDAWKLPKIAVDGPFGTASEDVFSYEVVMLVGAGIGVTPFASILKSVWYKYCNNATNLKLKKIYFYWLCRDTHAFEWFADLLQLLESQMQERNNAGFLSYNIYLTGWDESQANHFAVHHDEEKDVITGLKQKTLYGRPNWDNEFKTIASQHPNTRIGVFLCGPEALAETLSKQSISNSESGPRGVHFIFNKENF

[19] = biological target: NADPH oxidase 4 (Homo sapiens) (UniProt Q9NPH5); test: compounds shifting NOX4 Amplex Red fluorescence – cell-based, HEK293-NOX4, tetracycline-induced, NOX inhibitor project, primary screen (AID 1160); conditions: HEK293-NOX4, Amplex Red H2O2 fluorescence, 45 min; higher = more signal, called active from +8 up or from −8 down
NADPH oxidase 4 (Homo sapiens), sequence (Q9NPH5 whole entry, looked up): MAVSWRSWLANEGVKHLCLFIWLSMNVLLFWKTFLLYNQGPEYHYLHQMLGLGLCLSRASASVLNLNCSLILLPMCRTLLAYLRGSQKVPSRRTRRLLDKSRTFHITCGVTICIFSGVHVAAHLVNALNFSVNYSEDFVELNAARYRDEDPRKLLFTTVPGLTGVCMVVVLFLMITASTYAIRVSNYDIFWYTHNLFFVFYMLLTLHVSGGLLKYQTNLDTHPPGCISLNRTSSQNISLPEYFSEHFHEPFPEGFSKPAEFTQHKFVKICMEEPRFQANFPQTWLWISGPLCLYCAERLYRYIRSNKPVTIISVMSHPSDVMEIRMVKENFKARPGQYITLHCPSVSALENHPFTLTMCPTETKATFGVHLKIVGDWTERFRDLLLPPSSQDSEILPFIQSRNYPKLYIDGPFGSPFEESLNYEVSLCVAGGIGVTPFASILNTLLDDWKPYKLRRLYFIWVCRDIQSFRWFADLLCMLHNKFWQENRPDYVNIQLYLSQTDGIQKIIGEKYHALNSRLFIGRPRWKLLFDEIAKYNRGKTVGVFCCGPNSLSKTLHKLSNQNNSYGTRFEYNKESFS

[20] = biological target: NADPH oxidase 5 (Homo sapiens) (UniProt Q96PH1); test: compounds shifting NOX5 Amplex Red fluorescence – cell-based, HEK293-NOX5, NOX inhibitor project, primary screen (AID 1161); conditions: HEK293-NOX5, ionomycin, 45 min, higher = more signal
NADPH oxidase 5 (Homo sapiens), sequence (Q96PH1 whole entry, looked up): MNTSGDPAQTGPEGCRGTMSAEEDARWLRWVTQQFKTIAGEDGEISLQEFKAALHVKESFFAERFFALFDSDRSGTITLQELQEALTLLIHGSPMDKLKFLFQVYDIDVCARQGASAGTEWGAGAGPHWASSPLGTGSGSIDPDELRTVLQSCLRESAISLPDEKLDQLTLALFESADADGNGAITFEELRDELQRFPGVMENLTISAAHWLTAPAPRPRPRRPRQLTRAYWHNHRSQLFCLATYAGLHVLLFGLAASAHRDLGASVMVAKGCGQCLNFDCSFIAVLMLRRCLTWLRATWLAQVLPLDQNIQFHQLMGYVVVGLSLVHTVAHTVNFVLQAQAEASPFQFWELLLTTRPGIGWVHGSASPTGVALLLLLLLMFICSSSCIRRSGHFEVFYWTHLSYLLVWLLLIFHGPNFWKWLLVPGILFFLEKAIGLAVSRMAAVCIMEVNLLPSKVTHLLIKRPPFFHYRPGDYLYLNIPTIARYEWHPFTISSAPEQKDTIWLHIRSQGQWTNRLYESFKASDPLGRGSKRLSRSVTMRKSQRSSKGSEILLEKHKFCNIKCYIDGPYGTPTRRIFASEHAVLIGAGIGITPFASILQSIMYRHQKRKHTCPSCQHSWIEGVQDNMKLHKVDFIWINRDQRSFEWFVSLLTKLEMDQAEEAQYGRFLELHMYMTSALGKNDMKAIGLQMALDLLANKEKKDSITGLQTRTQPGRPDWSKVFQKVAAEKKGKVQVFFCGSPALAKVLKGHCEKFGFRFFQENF

SMILES: O=C1O[C@@H](c2ccccc2)[C@@H](c2ccccc2)N2[C@@H](c3ccc(OCCO)cc3)[C@]3(C(=O)Nc4ccccc43)[C@@H](C(=O)O)[C@H]12
- composite z-score [1]: 0.615
- z-score [2]: -4.21 (inactive)
- z-score [3]: -0.148 (inactive)
- z-score [4]: -0.258 (inactive)
- z-score [5]: 0.273 (inactive)
- composite z-score [6]: 0.0928
- composite z-score [7]: 0.697
- composite z-score [8]: 0.043
- composite z-score [9]: 1.65
- composite z-score [10]: 0.301
- z-score [11]: 0.635 (inactive)
- composite z-score [12]: 1.46
- z-score [13]: 7.13 (inactive)
- z-score [14]: -1.02 (inactive)
- z-score [15]: -0.202 (inactive)
- z-score [16]: -1.62 (inactive)
- z-score [17]: 1.52
- z-score [18]: 0.262 (inactive)
- z-score [19]: -0.444 (inactive)
- z-score [20]: -0.985

SMILES: O=C1O[C@H](c2ccccc2)[C@H](c2ccccc2)N2[C@H]1[C@@H](C(=O)Nc1nc3ccccc3s1)[C@]1(C(=O)Nc3ccc(C#CCCO)cc31)[C@H]2c1ccc(O)cc1
- composite z-score [1]: -0.11
- z-score [2]: 0.358 (inactive)
- z-score [3]: -0.911 (inactive)
- z-score [4]: -0.141 (inactive)
- z-score [5]: -0.782 (inactive)
- composite z-score [6]: 1.09
- composite z-score [7]: -0.176
- composite z-score [8]: 0.232
- composite z-score [9]: 0.7
- composite z-score [10]: 1.36
- z-score [11]: -0.742 (inactive)
- composite z-score [12]: 0.026
- z-score [13]: 0.402 (inactive)
- z-score [14]: 1.05 (inactive)
- z-score [15]: -5.42 (inactive)
- z-score [16]: 1.23 (inactive)
- z-score [17]: -0.263
- z-score [18]: 1.08 (inactive)
- z-score [19]: 0.38 (inactive)
- z-score [20]: -0.901

SMILES: C[N+](C)(C)CCCCCCNC(=O)[C@H]1C[C@H]2C(=O)N[C@@H](Cc3ccccc3)C(=O)N2[C@H]1c1ccc(O)cc1
- composite z-score [1]: 0.121
- z-score [2]: -0.56 (inactive)
- z-score [3]: 0.271 (inactive)
- z-score [4]: -1.08 (inactive)
- z-score [5]: -0.227 (inactive)
- composite z-score [6]: -0.215
- composite z-score [7]: -0.0695
- composite z-score [8]: 0.561
- composite z-score [9]: 0.313
- composite z-score [10]: 1.94
- z-score [11]: 0.796 (inactive)
- composite z-score [12]: -0.0475
- z-score [13]: 6.4 (inactive)
- z-score [14]: 1.3 (inactive)
- z-score [15]: -0.194 (inactive)
- z-score [16]: 0.374 (inactive)
- z-score [17]: -0.0246
- z-score [18]: 0.847 (inactive)
- z-score [19]: 1.13 (inactive)
- z-score [20]: -0.0901

SMILES: O=C(CS)NCCCCCNC(=O)[C@@H]1C[C@@H]2C(=O)N3CCC[C@H]3C(=O)N2[C@@H]1c1cccc(OCCO)c1
- composite z-score [1]: 0.336
- z-score [2]: -0.0341 (inactive)
- z-score [3]: -0.448 (inactive)
- z-score [4]: 0.143 (inactive)
- z-score [5]: -0.16 (inactive)
- composite z-score [6]: 0.281
- composite z-score [7]: -0.46
- composite z-score [8]: 1.44
- composite z-score [9]: 0.656
- composite z-score [10]: 0.792
- z-score [11]: -1.26 (inactive)
- composite z-score [12]: -0.781
- z-score [13]: 2.76 (inactive)
- z-score [14]: 0.465 (inactive)
- z-score [15]: -0.87 (inactive)
- z-score [16]: 0.277 (inactive)
- z-score [17]: -0.645
- z-score [18]: 1.97 (inactive)
- z-score [19]: 0.231 (inactive)
- z-score [20]: -0.232
